# In the library only some 7.9% were active in any assay of this set; here they are far more common.
# FMDV antiviral – High Throughput Screening for Foot and Mouth Disease Virus Antivirals; FMDV antiviral cell-based qHTS; AID 1159524, 2015; Potency, µM (top dose mostly 57.9 µM), for inactives: at the top dose activity change, negative = inhibition, hits mostly inhibitors; hit rate 1.2% among 410,000; calls by dose curve; tested in HEK293T cells; note: read-out not given here; potency is the fitted concentration of half-maximal effect; nearly all actives have a fitted effect of over 45% in size
# HCV inhibitor – qHTS Assay for Inhibitors of Hepatitis C Virus (HCV); hit rate 3.4% among 340,000; AID 651820, 2012; Potency, µM (series often up to 41.8 µM), inactives show top-dose activity change, negative = inhibition, actives largely listed as inhibitors; Huh7.5.1 HCVcc-Cre infection, luciferase reporter, 44 h; active = well fitted inhibition curve with a large enough effect; inconclusive = small, poorly fitted or top-dose-only effect, or another doubt; inactive = no such curve, though single readings can be large or run the other way; note: potency is the fitted concentration of half-maximal effect
#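 Luciferase read-out (15 sec integration) after a 15 min room-temperature substrate step quantifies HCVcc-Cre infection. Cells, 1,000 per well, had compound added 4 h post-plating, then virus at ~0.5 moi, and were cultured 44 h.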
# LASV entry inh – qHTS for Inhibitors of binding or entry into cells for Lassa Virus; Lassa virus pseudotype entry inhibition, cell reporter; Potency, µM (doses to about 37.9 µM), inactives show at the top dose activity change, negative = inhibition, usual class: inhibitors; hit rate 1.2% among 300,000; AID 540256, 2011; calls by dose curve; tested in HEK293 cells; note: potency is the fitted concentration of half-maximal effect; nearly all actives have a fitted effect of over 50% in size
# HCMV inh – qHTS Assay for inhibitors of the human cytomegalovirus (HCMV). HFF cells, HCMV-luciferase reporter, 72 h; active compounds read low. activity change, negative = inhibition, % at 57.5 µM. hit rate 4.5% among 410,000; in the data active = activity change below about -60%; inconclusive = no clear call, values can overlap the other calls; inactive = above about -39%
#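 Human foreskin fibroblasts infected with luciferase-reporter HCMV at MOI 1 PFU/cell, compounds at two doses. Luciferase measured 72 h post infection; normalized to buffer-only basal and Salinomycin (10uM) controls.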
# MARV entry inh – qHTS for inhibitors of binding or entry into cells for Marburg Virus. Marburg virus pseudotyped entry inhibition, cell reporter. Potency, µM (titrated, usually from 37.8 µM), for the others: at the highest dose activity change, negative = inhibition, usual class: inhibitors. hit rate 1.8% among 300,000; calls by dose curve; tested in HEK293 cells; note: potency is the fitted concentration of half-maximal effect
# Active calls of the source: *; u = inconclusive; x = no result given; ! = not confirmed by another sample; [ ] = remark or other dose. % is set by controls: 0 for no effect and ±100 for the full control effect.
SMILES,FMDV antiviral,HCV inhibitor,LASV entry inh,HCMV inh,MARV entry inh
N#Cc1ccc(-c2cccs2)nc1SCc1c(F)cccc1Cl,0.0%,x,4.0%[46.1 µM],-17.5,u
Cc1ccc(OCC(=O)N2CCN(c3nnc(-c4ccc(C)cc4)c4ccccc34)CC2)cc1,u,8.91µM*,u,-98.7*,4.11µM*
O=C(CO/N=C/c1ccccc1)N1c2ccccc2Oc2ccccc21,-17.3%,-13.9%,5.2%,-98.9*,u
CCN1CCN(Cc2ccc(OCc3ccccc3)cc2)CC1,12.5%,u,u,-18.4,u
O=C(c1ccoc1)N1CCN(c2cc(-c3cccc(F)c3)nc3cc(-c4cccc(Cl)c4)nn23)CC1,u,x,x,-82.3*,x
CCOc1ccc(Nc2nc(C)c(NC(=O)c3cccc(OC)c3)c(Nc3ccc(OCC)cc3)n2)cc1,u,x,2.8%[46.1 µM],-12.3,11.2µM*
O=C1NC[C@H](Cc2ccccc2)N(CC2CCN(CCCC3CCCC3)CC2)C1=O,-7.8%,7.6%,x,-33.2,x
Brc1ccc(CN2C3=NCCCN3c3ccccc32)cc1,u,u,u,u,10.3µM*
COc1ccc(Cn2cc(S(=O)(=O)c3ccc(C)cc3)c(=O)c3cc(F)ccc32)cc1,45.8%,x,0.9%[46.1 µM],-8.7,u
c1ccc(COc2ccc(OCCN3CCCC3)cc2)cc1,33.3%,-24.2%,10.7%,-20.9,u
CCN1/C(=C/c2cc[n+](C)cc2)C=Cc2cc(C)ccc21,5.01µM*,5.01µM*,u,-99.9*,u
O=S(=O)(c1ccc(F)cc1)N1CCC(Oc2cccc(C(F)(F)F)c2)CC1,u,x,-1.6%[46.1 µM],-6.6,-3.4%[46.1 µM]
CCOC(=O)C1=C(C)NC(=O)N[C@H]1c1ccc2c(c1)OCO2,x,x,x,x,6.9%[46.1 µM]
Cc1cc(C(=O)NCC2CCC3(CCN(Cc4cccc(F)c4F)CC3)O2)n(C)n1 (centres undefined),-28.6%,x,x,x,x
Cc1c(OCC(F)(F)F)ccnc1CS(=O)c1nc2ccccc2[nH]1 (centres undefined),-13.0%,u,u,22.4,u
CCCCc1c(C)c(C#N)c2[nH]c3ccccc3n2c1=O,22.4µM*,-17.1%,u,-72.9*,u
COC(=O)Cc1ccc(NC(=S)N2CCN(c3cccc(O)c3)CC2)cc1,u,u,-12.4%,-63.9*,-27.3%
COc1ccc(Nc2nc(N)nc(CN3CCC(C)CC3)n2)cc1,7.5%,0.0%,9.3%,-91.1*,5.8%
COc1cc(/C=N/NC(=O)c2nc(-c3ccccc3)n(-c3ccccc3)n2)ccc1O,-17.4%,1.8%,-9.8%,-34.2,35.8%
O=C(C1CCC1)N1CCc2cc(S(=O)(=O)Nc3ccc4c(c3)OCCO4)ccc21,-20.5%,u,-2.4%,-81.5*,-25.8%
COc1ccc(Nc2cc(C(=O)N3CCc4ccccc4C3)c3ccccc3n2)c(OC)c1,-12.7%,10µM*,x,-23.0,x
CC(C)Oc1ccc(CNC(=O)Cn2ncn3nc(-c4cccs4)cc3c2=O)cc1,-8.9%,x,0.1%[46.1 µM],-8.0,16.9%[46.1 µM]
O=C(c1ccc(S(=O)(=O)c2cccc(Cl)c2)c([N+](=O)[O-])c1)N1CCN(c2ccccn2)CC1,15.8µM*,u,u,-78.0*,7.08µM*
Cc1cccc(OCC(=O)N2CCN(c3nnc(-c4ccccc4)c4ccccc34)CC2)c1,u,u,x,-31.8,x
COc1ccc(CN2CCOc3ccc(CN4CCC(Oc5cccnc5)CC4)cc3C2)cc1C,-28.9%,x,x,x,x
SMILES,FMDV antiviral,HCV inhibitor,LASV entry inh,HCMV inh,MARV entry inh
COc1cc(NC(=O)c2ccc(S(=O)(=O)N(C)c3ccccc3OC)cc2)cc(OC)c1,19.8%,11.2µM*,u,-22.9,u
CC(C)C(=O)NC(c1ccc(Cl)cc1Cl)c1ccc2cccnc2c1O (centres undefined),24.4%,2.24µM*,x,-104.4*,x
CCCSc1nnc2[nH]c(=O)cc(C)n12,-10.9%,x,-1.0%[46.1 µM],26.2,x
O=C(Nc1nccs1)c1ccc(-c2ccc(F)c(Cl)c2)o1,12.3%,22.4µM*,x,18.2,x
O=C(NCC1OCCc2ccccc21)c1ccc(NC(=O)c2ccc(Cl)cc2Cl)cc1 (centres undefined),u,u,-19.0%,-8.3,-27.7%
CC(C)C(=O)NC(NC(=S)Nc1cccc2cccnc12)C(Cl)(Cl)Cl (centres undefined),-5.1%,u,-20.2%,-8.6,-29.9%
CC(C)[C@@]1(NC(=O)[C@@H]2C[C@@H]3c4cccc5[nH]cc(c45)C[C@H]3N(C)C2)O[C@@]2(O)[C@@H]3CCCN3C(=O)[C@H](Cc3ccccc3)N2C1=O,0.0%,4.3%[8.37 µM],u,39.5,5.62µM*!
CC(C)(C)c1ccc(-c2noc(CCC(N)=O)n2)cc1,-25.5%,4.1%,u,u,1.46µM*
COc1ccc(C(=O)Nc2ccccc2C(=O)NCc2cccnc2)cc1OC,-16.2%,11.3%,-2.2%,-9.8,5.4%
NCCCC(=O)N1c2ccccc2Sc2ccc(Cl)cc21,-22.8%,5.01µM*,0.708µM*,22.5,u
CCCCc1c(-c2ccccc2OC)ncn1CCc1ccc(Cl)cc1,u,x,x,-11.8,x
COC(=O)c1ccc(CSc2nc3c([nH]c4ccccc43)c(=O)n2-c2cc(C)cc(C)c2)o1,0.0%,x,2.2%[46.1 µM],26.0,x
Cc1ccc2ccc(C(Nc3ccccn3)c3ccccc3)c(O)c2n1 (centres undefined),-2.8%,u,u,-14.4,-13.0%[46.1 µM]
CC/C(=N/Nc1ccccc1)c1cnnc(-c2ccccc2)n1,2.9%,8.91µM*,15.0%,u,0.6%
CNC(=O)c1ccc2c(c1)N=C(C)c1cc(C)ccc1S2,-8.6%,x,-17.4%[46.1 µM],3.8,u
COc1ccc(C)cc1N(C(=O)c1snc(C(N)=O)c1N)C(C(=O)NC1CCCCC1)c1ccc(C)o1 (centres undefined),-0.3%,u,u,u,11.2µM*
Clc1ccc(Cn2ncc3c(N4CCCCC4)ncnc32)c(Cl)c1,28.2µM*,4.7%,3.2%,-21.1,1.9%
N#Cc1cc2c(nc1SCC(=O)Nc1ccc(C(F)(F)F)cc1)C1CCN2CC1,u,x,-2.5%[46.1 µM],-75.4*,u
CCOC(=O)c1cc(S(=O)(=O)N2CCN(c3cccc(OC)c3)CC2)[nH]n1,-7.9%,x,-6.3%[46.1 µM],-9.7,x
